Active and inactive are the calls of the source. Unless noted, calls follow the shape of the dose curve; as a rule, active = well fitted curve in the direction sought with a large enough effect in the repeat runs; inconclusive = weak or mixed curves; inactive = no such curve, though single readings can be large; an effect the other way counts as inactive or inconclusive.
Experiments:
[1] = qHTS assay to identify small molecule antagonists of the thyroid receptor (TR) signaling pathway - cell viability counter screen (AID 743064); also: nearly all actives have a fitted effect of over 50% in size; also: potency is read from the fitted curve at half-maximal effect
Procedure, shortened: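 In rat pituitary GH3.TRE-Luc reporter cells co-exposed to compound and 1 nM T3 for 23.5 h, cytotoxicity was assessed with CellTiter-Fluor in the same wells, read by fluorescence.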

[2] = qHTS assay to identify small molecule antagonists of the thyroid receptor (TR) signaling pathway (AID 743065); also: nearly all actives have a fitted effect of over 55% in size; also: potency is read from the fitted curve at half-maximal effect
Procedure, shortened: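 Antagonism measured as loss of luciferase signal in GH3 cells stably carrying a TRE-luciferase reporter, co-treated with compound and T3 (1 nM final) for 23.5 h at 37 C. Viability was read in the same well by CellTiter-Fluor.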

[3] = system: thyroid hormone receptor (rat, GH3 cells); experiment: qHTS assay to identify small molecule agonists of the thyroid receptor (TR) signaling pathway (AID 743066; calls by dose curve)
[4] = molecular target: Estrogen receptor (Homo sapiens) (UniProt P03372); experiment: qHTS assay to identify small molecule agonists of the estrogen receptor alpha (ER-alpha) signaling pathway (AID 743075; calls by dose curve;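 also: HEK293 GripTite cells with ER-alpha and UAS-driven beta-lactamase reporter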; also: potency is read from the fitted curve at half-maximal effect)
Sequence of Estrogen receptor (Homo sapiens) (P03372 whole entry, looked up): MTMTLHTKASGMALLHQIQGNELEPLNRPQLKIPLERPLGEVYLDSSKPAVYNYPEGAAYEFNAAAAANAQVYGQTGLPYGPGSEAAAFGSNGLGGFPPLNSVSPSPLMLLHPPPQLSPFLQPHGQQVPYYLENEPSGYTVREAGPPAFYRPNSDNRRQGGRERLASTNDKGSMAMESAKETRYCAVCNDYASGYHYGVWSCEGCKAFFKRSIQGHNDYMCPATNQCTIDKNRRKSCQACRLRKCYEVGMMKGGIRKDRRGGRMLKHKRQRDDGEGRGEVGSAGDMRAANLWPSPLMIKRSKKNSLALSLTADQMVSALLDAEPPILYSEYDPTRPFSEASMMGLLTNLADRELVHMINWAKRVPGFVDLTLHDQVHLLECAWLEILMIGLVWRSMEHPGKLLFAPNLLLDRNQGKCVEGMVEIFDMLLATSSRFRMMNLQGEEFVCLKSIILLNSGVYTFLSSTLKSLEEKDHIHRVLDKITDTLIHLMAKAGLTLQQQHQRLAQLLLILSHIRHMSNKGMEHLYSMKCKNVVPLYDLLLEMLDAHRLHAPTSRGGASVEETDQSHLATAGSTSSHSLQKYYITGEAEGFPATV

Aromatase (Homo sapiens) = Aromatase (Homo sapiens) (UniProt P11511); experiment: qHTS assay to identify aromatase inhibitors (AID 743083); also: nearly all actives have a fitted effect of over 55% in size; also: potency is read from the fitted curve at half-maximal effect
Sequence of Aromatase (Homo sapiens) (P11511 whole entry, looked up): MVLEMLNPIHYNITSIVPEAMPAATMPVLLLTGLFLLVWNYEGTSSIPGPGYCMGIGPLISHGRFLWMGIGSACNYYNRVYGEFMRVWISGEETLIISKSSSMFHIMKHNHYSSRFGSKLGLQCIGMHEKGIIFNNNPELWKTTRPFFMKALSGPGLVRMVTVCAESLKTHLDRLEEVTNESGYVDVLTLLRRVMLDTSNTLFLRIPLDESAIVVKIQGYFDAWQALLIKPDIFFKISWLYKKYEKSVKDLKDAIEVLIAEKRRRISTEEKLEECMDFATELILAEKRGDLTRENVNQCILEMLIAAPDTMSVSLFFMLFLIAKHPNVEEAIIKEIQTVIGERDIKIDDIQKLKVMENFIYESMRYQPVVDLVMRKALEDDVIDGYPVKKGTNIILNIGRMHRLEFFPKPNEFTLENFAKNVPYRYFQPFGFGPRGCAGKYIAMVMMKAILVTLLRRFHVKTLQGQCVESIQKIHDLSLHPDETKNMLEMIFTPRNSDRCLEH

[5] = molecular target: Estrogen receptor (Homo sapiens) (UniProt P03372); experiment: qHTS assay to identify small molecule antagonists of the estrogen receptor alpha (ER-alpha) signaling pathway (AID 743069; active = well fitted curve in the direction sought with a large enough effect in the signal ratio in the repeat runs, not every such curve was filed as active; inconclusive = weak or mixed curves, or effect the other way; inactive = no such curve, though single readings can be large or run the other way; the % refers to the signal ratio)
Procedure, shortened: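 ER-alpha-UAS-bla GripTite HEK293 line; 2% charcoal-stripped FBS overnight; plated, 4 hr 37C/5% CO2; cpd in DMSO + 17beta-estradiol, 18 hr 37C; LiveBLAzer B/G FRET substrate 2 hr RT; fluorescence intensity.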

[6] = qHTS assay to identify small molecule antagonists of the estrogen receptor alpha (ER-alpha) signaling pathway - cell viability counter screen (AID 743074; calls by dose curve;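 also: HEK293 cells carrying ER-alpha-UAS-bla reporter stimulated with 17beta-estradiol; nearly all actives have a fitted effect of over 45% in size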)
[7] = molecular target: Estrogen receptor (Homo sapiens) (UniProt P03372); experiment: qHTS assay to identify small molecule agonists of the estrogen receptor alpha (ER-alpha) signaling pathway using the BG1 cell line (AID 743079); conditions: BG1Luc4E2 cells, ERE-luciferase agonist, 22 h; activation: at 70.3 µM (top of the series); also: nearly all actives have a fitted effect of over 20% in size; also: potency is read from the fitted curve at half-maximal effect
[8] = qHTS assay to identify small molecule antagonists of the estrogen receptor alpha (ER-alpha) signaling pathway using the BG1 cell line (AID 743080; calls by dose curve;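 also: BG1 cells stimulated with 17beta-estradiol alongside compound; nearly all actives have a fitted effect of over 25% in size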; also: potency is read from the fitted curve at half-maximal effect)
Procedure, shortened: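 Luciferase inhibition measured with ONE-Glo after 30 min at RT in BG1Luc4E2 cells given test compounds and 17beta-estradiol for 21.5 h at 37 C; CellTiter-Fluor viability read in the same wells beforehand.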

[9] = qHTS assay to identify small molecule antagonists of the estrogen receptor alpha (ER-alpha) signaling pathway using the BG1 cell line - cell viability counter screen (AID 743081);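 also: compound given together with 17beta-estradiol as the ER stimulus; nearly all actives have a fitted effect of over 45% in size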

Measured: Potency

COc1ccccc1NC(=O)c1cc2ccccc2cc1O
inactive: [1] | [3] | [4]
active: [2] 17.2 µM | Aromatase (Homo sapiens) 24.3 µM

CC(C)Nc1cccnc1N1CCN(C(=O)c2cc3cc(NS(C)(=O)=O)ccc3[nH]2)CC1
not listed: [2]
inactive: all other assays above

CCCCCCNC(=O)n1cc(F)c(=O)[nH]c1=O
active: [1] 10.6 µM | [2] 2.66 µM
inactive: [3] | [6] | [9] | Aromatase (Homo sapiens)

CCOc1ccc(Cc2nccc3cc(OCC)c(OCC)cc23)cc1OCC
active: [8] 11.4 µM
inactive: [1] | [3] | [6] | [4] | Aromatase (Homo sapiens)

Cc1cccc(O)c1N
inactive: [1] | [3] | [6] | [9] | Aromatase (Homo sapiens)

N#CCCN(CCO)CCO
not listed: [1]
inactive: all other assays above

O=C1Cc2ccccc2N1c1c(Cl)cccc1Cl
active: [4] 43.6 µM [inconclusive] | [7] 10.9 µM | [8] 68.6 µM
not listed: [2] | [5]
inactive: all other assays above

CCCCCC[C@@H](O)C/C=C\CCCCCCCC(=O)O
inactive: [1] | [3] | [6] | [9] | Aromatase (Homo sapiens)

COc1ccccc1Oc1c(NS(=O)(=O)c2ccc(C(C)(C)C)cc2)nc(-c2ncccn2)nc1OCCO
not listed: [2] | [3] | [6]
inactive: all other assays above

CCCC(C(=O)OCCN(CC)CC)(c1ccccc1)c1ccccc1
active: [1] 23.7 µM
inactive: [5] | [6] | [4] | [7] | [8]

Oc1ccc(Cl)c2cccnc12
inactive: [6] | [4] | [7] | [8] | [9]
active: [1] 7.5 µM | Aromatase (Homo sapiens) 3.35 µM

O=C(O)C[C@H](NC(=O)OCc1ccccc1)C(=O)O
not listed: [2] | [3]
inactive: all other assays above

O=C1c2ccccc2C(=O)c2c(O)c(O)cc(O)c21
active: [1] 54.5 µM
inactive: [3] | [6] | [4] | Aromatase (Homo sapiens)

O=C1CCCCCCCCCCOCCCCO1
inactive: [1] | [3] | [6] | [9]

COC(=O)CS
not listed: [2] | [3]
inactive: all other assays above

C1COC1
not listed: [1] | [7]
inactive: all other assays above

Oc1c(I)cc(I)c2cccnc12
inactive: [1] | [4] | [7] | [9] | Aromatase (Homo sapiens)

Nc1nnc(-c2ccc([N+](=O)[O-])o2)o1
inactive: [6] | [4]
active: [1] 61.1 µM | Aromatase (Homo sapiens) 48.6 µM

CCCCCCCC/C=C\CCCCCCCCCCCC(=O)O
not listed: [2] | [3] | [7]
inactive: all other assays above

Cc1ccccc1S
not listed: [1]
inactive: all other assays above

CCCCCCCCOc1ccc(C(=O)O)cc1
inactive: [1] | [3] | [6] | [9]

CCCCCCCCC(CCCCCC)C(=O)O (stereo unspecified)
inactive: [1] | [3] | [6] | [9]

O=[N+]([O-])c1ccc(Nc2ccc(Nc3ccccc3)c(S(=O)(=O)O)c2)c([N+](=O)[O-])c1
inactive: [3] | [6] | Aromatase (Homo sapiens)
active: [1] 48.6 µM

Oc1cccc(Nc2ccccc2)c1
active: [4] 57.6 µM [activator] | [7] 25.4 µM
inactive: [1] | [3] | Aromatase (Homo sapiens)

O=C1c2ccccc2C(=O)C1(O)O
active: [2] 54.8 µM
not listed: [1] | Aromatase (Homo sapiens)
inactive: all other assays above
